As usually defined, the AC50 is the concentration at which the activity in the assay is half-maximal.

Several values for one entry are separate records, joined by “and”; a condition that tells them apart may be missing. Equal values may be shown once. Results filed as inconclusive are left out. Where a structure was tested more than once in an assay, its records may differ in their call. Activity calls are given as the source filed them. The calls were made as follows: active = hit-call score of the fitted dose curve at least 0.9, where 1 is the maximum; inconclusive = response in the unintended direction; inactive = score below 0.9.

For assay [1], the target named is rat Somatostatin Receptor (SST), Sstr1 (gene 25033) (UniProt P28646). The assay is described as follows: NVS_GPCR_rSST: NovaScreen (NVS) G Protein-Coupled Receptor Assay for rat Somatostatin Receptor (SST) (AID 2283314). The method, then: (§1) NVS_GPCR_rSST is a biochemical, single-readout assay that uses extracted gene-proteins from Rat forebrain membranes in a tissue-based cell-free assay. Measurements were taken 1 hour after chemical dosing in a 96-well plate.NVS_GPCR_rSST is one of one assay component(s) measured or calculated from the NVS_GPCR_rSST assay. It is designed to make measurements of radioligand binding, a form of binding reporter, as detected with scintillation counting signals by Filter-based radiodetection technology.Data from the assay component NVS_GPCR_rSST was analyzed into 1 assay endpoint. This assay endpoint, NVS_GPCR_rSST, was analyzed in the positive analysis fitting direction relative to DMSO as the negative control and baseline of activity. Using a type of binding reporter, loss-of-signal activity can be used to understand changes in the binding as they relate to the gene Sstr1. Furthermore, this assay endpoint can be referred to as a primary readout, because the performed assay has only produced 1 assay endpoint. To generalize the intended target to other relatable targets, this assay endpoint is annotated to the gpcr intended target family, where the subfamily is rhodopsin-like receptor.
(§2) Binding assays used specific radioligands (tritiated, iodinated) with non-radioactive competitive displacement ligands in agonist or antagonist protocols (as indicated) and various reference compounds and inhibitors to titrate specific binding to receptors and transporters. Most enzyme assays (CYPs, kinases, phosphatases, proteases, HDACs) used recombinant protein and specific substrates (fluorescence mostly, some colorimetric and radioactive) and inhibitors, followed by a biochemical separation of substrate and product. All assays for the biochemical HTS were initially run in duplicate at a single concentration (10 uM for CYP450 assays and 25 uM for all others). Assay-chemical combinations meeting a pre-defined threshold (e.g., 30% inhibition and other criteria defined below) were then run in singleton concentration-response format with maximum concentration of 20 uM for CYPs and 50 uM for all others. Each assay was run with positive and negative controls, and concurrent controls on every plate. The follow-up (secondary) screen tested active chemical-pairs in concentration series, as well as a few additional assays not tested in the primary screen, some selected negative inactives, and several cases re-run in the concentration series for confirmatory purposes.

The target in assay [2] is rat Opioid Receptor, Non-selective Sodium (Na+) Binding, Oprm1 (gene 25601) (UniProt P33535). The assay is described as follows: NVS_GPCR_rOpiate_NonSelectiveNa: NovaScreen (NVS) G Protein-Coupled Receptor Assay for rat Opioid Receptor, Non-selective Sodium (Na+) Binding (AID 2283311). On the procedure:
as §1, with “NVS_GPCR_rOpiate_NonSelectiveNa” for “NVS_GPCR_rSST”, “1.5 hours” for “1 hour”, “48-well plate.NVS_GPCR_rOpiate_NonSelectiveNa” for “96-well plate.NVS_GPCR_rSST”, “NVS_GPCR_rOpiate_NonSelectiveNa,” for “NVS_GPCR_rSST,”, “Oprm1.” for “Sstr1.”
as §2

Assay [3] deals with rat Neonicotinoid receptor (NNR), Chrna7 (gene 25302) (UniProt Q05941). The assay is described as follows: NVS_LGIC_rNNR_BungSens: NovaScreen (NVS) Ligand-Gated Ion Channel Assay for rat Neonicotinoid receptor (NNR) (AID 2283315). An outline of the steps:
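Radioligand displacement binding on rat cortical membranes, 2.5 h incubation, filtration and scintillation counting. Loss of specific binding fitted relative to DMSO.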

For assay [4], the target named is rat Opioid Receptor, Non-selective Binding, Oprm1 (gene 25601) (UniProt P33535). The assay is described as follows: NVS_GPCR_rOpiate_NonSelective: NovaScreen (NVS) G Protein-Coupled Receptor Assay for rat Opioid Receptor, Non-selective Binding (AID 2283318). The essentials:
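Rat forebrain membranes, cell-free radioligand binding with filter-based scintillation counting, read 1.5 h after dosing. Primary screen in duplicate at 25 uM; actives retested in concentration series. Loss of signal versus DMSO baseline scored.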

Assay [5] in a line: NVS_IC_rCaDHPRCh_L: NovaScreen (NVS) Ion Channel Assay for rat Calcium Channel, Type L, Dihydropyridine Site (CaDHPRCh_L) (AID 2283320). An outline of the steps:
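Radioligand binding to dihydropyridine site on rat cortical membranes, filter-based scintillation counting, 1 h after dosing. Screened in duplicate at 25 uM; actives rerun in concentration-response up to 50 uM. Loss of signal versus DMSO baseline.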

Assay [6] has as its target Sodium channel protein type 1 subunit alpha (Rattus norvegicus) (UniProt P04774). Description: NVS_IC_rNaCh_site2: NovaScreen (NVS) Ion Channel Assay for rat Sodium Channel, Site 2 (NaCh) (AID 2283322).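 Also: hit means loss of radioligand binding signal relative to DMSO so AC50 marks displacement.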 The essentials:
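Membranes: rat forebrain. Format: competitive radioligand displacement, filter separation, scintillation readout, 1 h exposure. Primary screen in duplicate at 25 uM; actives retested in concentration series.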

The subject of the next assay is NCBI gene 24521. Description: NVS_IC_rKATPCh: NovaScreen (NVS) Ion Channel Assay for rat Potassium Channel, ATP-Sensitive (KATPCh) (AID 2283319). An outline of the steps:
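Rat cortical membranes; radioligand binding at ATP-sensitive K channel site, filter-based scintillation counting 2 h after dosing. Single-point duplicate screen at 25 uM, hits rerun in concentration-response up to 50 uM; loss of signal versus DMSO.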

In assay [7] the target is rat Vasopressin 1 Receptor (V1), Avpr1a (gene 25107) (UniProt P30560). Description: NVS_GPCR_rV1: NovaScreen (NVS) G Protein-Coupled Receptor Assay for rat Vasopressin 1 Receptor (V1) (AID 2283316). The essentials:
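Radioligand binding on rat liver membranes, 1.5 h incubation, filter-based scintillation counting. Single 25 uM screen in duplicate; chemicals meeting threshold (e.g. 30% inhibition) run in concentration-response up to 50 uM.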

Assay [8] concerns the target rat Glutamate, AMPA Site (AMPA), Gria1 (gene 50592) (UniProt P19490). Description: NVS_LGIC_rAMPA: NovaScreen (NVS) Ligand-Gated Ion Channel Assay for rat Glutamate, AMPA Site (AMPA) (AID 2283324). On the procedure:
as §1, with “NVS_LGIC_rAMPA” for “NVS_GPCR_rSST”, “48-well plate.NVS_LGIC_rAMPA” for “96-well plate.NVS_GPCR_rSST”, “NVS_LGIC_rAMPA,” for “NVS_GPCR_rSST,”, “Gria1.” for “Sstr1.”, “ion channel” for “gpcr”, “ligand-gated ion channel.” for “rhodopsin-like receptor.”
as §2

Assay [9] has as its target bovine Gamma-Aminobutyric Acid Type A Receptor BDZ, alpha 5 site (GABARa5), GABRA5 (gene 523515) (UniProt Q08E50). Description: NVS_LGIC_bGABARa5: NovaScreen (NVS) Ligand-Gated Ion Channel Assay for bovine Gamma-Aminobutyric Acid Type A Receptor BDZ, alpha 5 site (GABARa5) (AID 2283323). An outline of the steps:
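Radioligand competitive displacement binding on bovine hippocampal membranes, read 1 hr after dosing by filter-based scintillation counting. Primary screen at 25 uM in duplicate; actives (e.g. ≥30% inhibition) then run in concentration-response up to 50 uM.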

Sequence of rat Opioid Receptor, Non-selective Binding, Oprm1 (gene 25601) (P33535 whole entry, looked up): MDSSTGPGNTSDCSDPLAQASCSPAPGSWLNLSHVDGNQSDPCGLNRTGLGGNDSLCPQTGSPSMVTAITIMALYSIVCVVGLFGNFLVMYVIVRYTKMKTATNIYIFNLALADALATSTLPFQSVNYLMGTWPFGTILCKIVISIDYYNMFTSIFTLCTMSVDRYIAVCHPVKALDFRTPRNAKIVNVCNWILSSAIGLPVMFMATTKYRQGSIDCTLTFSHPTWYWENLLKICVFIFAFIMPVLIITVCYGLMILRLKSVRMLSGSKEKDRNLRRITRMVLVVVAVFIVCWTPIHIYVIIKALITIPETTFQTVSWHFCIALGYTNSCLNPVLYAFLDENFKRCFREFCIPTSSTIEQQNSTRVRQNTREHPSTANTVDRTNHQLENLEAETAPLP
Sequence of rat Opioid Receptor, Non-selective Sodium (Na+) Binding, Oprm1 (gene 25601) (P33535 whole entry, looked up): as above
Sequence of rat Somatostatin Receptor (SST), Sstr1 (gene 25033) (P28646 whole entry, looked up): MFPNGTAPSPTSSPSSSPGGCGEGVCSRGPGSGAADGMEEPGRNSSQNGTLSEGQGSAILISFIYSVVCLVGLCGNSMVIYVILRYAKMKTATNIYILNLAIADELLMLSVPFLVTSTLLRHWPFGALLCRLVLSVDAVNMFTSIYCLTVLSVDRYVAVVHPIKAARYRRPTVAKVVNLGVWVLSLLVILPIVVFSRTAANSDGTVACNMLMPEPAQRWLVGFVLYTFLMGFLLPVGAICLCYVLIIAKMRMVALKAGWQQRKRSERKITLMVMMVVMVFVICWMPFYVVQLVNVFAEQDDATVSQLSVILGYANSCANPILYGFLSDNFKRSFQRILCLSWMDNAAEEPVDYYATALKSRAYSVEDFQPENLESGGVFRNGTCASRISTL
Sequence of rat Neonicotinoid receptor (NNR), Chrna7 (gene 25302) (Q05941 whole entry, looked up): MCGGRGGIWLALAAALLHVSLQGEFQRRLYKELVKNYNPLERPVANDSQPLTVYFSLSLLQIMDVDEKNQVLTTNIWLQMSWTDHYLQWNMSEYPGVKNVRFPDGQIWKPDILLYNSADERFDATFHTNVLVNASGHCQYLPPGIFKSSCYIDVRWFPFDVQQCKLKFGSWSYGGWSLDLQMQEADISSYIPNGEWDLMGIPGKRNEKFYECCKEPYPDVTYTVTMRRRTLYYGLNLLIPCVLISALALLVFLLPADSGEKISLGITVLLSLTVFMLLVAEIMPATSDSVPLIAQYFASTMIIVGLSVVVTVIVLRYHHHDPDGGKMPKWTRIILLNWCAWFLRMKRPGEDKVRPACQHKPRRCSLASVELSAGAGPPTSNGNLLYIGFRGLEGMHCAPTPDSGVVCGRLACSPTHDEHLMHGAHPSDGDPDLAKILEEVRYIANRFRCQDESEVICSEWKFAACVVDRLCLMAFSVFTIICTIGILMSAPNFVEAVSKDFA
Sequence of rat Glutamate, AMPA Site (AMPA), Gria1 (gene 50592) (P19490 whole entry, looked up): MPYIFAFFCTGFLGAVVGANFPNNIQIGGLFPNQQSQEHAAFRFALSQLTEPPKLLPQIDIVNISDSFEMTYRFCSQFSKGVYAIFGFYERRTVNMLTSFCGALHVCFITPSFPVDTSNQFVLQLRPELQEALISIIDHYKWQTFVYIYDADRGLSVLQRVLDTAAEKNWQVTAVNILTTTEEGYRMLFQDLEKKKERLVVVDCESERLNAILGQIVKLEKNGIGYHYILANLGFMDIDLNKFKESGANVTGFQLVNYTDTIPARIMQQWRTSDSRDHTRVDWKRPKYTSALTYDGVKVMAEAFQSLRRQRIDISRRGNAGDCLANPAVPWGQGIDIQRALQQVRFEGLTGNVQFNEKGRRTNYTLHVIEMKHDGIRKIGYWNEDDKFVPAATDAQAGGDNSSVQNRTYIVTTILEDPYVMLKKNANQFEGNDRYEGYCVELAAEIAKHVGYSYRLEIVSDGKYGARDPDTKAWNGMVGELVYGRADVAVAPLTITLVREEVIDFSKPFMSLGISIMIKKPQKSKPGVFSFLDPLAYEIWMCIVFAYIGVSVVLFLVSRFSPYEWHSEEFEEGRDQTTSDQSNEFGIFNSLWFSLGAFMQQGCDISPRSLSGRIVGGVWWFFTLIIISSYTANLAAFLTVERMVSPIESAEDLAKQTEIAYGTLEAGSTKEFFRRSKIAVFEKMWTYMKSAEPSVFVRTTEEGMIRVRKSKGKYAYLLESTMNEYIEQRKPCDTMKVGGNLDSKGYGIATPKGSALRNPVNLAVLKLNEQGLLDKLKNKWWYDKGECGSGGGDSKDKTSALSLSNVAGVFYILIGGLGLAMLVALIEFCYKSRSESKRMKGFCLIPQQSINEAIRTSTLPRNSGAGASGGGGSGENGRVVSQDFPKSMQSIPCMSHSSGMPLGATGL
Sequence of rat Vasopressin 1 Receptor (V1), Avpr1a (gene 25107) (P30560 whole entry, looked up): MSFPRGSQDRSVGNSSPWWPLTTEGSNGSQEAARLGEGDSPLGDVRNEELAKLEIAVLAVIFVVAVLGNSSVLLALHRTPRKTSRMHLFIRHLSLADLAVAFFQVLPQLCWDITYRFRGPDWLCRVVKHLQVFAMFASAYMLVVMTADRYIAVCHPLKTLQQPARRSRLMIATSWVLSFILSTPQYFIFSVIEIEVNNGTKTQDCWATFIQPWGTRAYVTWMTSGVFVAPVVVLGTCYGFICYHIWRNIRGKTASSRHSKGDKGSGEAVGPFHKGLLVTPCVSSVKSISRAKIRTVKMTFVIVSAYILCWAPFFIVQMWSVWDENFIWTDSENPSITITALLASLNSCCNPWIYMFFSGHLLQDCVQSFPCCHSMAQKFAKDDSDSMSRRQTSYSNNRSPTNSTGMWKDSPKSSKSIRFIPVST
Sequence of bovine Gamma-Aminobutyric Acid Type A Receptor BDZ, alpha 5 site (GABARa5), GABRA5 (gene 523515) (Q08E50 whole entry, looked up): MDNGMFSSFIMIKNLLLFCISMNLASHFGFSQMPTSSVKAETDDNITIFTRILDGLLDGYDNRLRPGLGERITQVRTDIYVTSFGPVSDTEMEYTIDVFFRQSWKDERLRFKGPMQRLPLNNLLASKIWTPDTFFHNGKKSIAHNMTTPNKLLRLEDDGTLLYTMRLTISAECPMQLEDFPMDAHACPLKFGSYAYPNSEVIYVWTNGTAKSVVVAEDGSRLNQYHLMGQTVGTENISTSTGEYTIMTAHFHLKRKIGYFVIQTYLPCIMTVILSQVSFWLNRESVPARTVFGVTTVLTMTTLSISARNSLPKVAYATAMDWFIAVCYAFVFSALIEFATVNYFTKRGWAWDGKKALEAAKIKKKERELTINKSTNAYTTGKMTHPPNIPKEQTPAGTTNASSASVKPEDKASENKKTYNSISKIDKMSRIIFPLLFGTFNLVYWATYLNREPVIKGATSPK

`COC(=O)c1ccccc1S(=O)(=O)NC(=O)Nc1nc(OC(F)F)cc(OC(F)F)n1`: the AC50 in [1] is 36.3 µM (active). Consider `CC(C)(c1ccc(O)cc1)c1ccc(O)cc1`, for which the AC50 in assay [2] is 25.4 µM (active) and 17 µM (active) and 20.5 µM (active); in [4], 25.4 µM (active) and 17.6 µM (active); in [6] it was 25.4 µM (active). The compound was called inactive in assay [3], in assay [5] and in assay [6]. For `c1ccc(Nc2ccccc2)cc1`, the compound was classed as inactive in the assay on NCBI gene 24521. For the compound `CC(=O)S[C@@H]1CC2=CC(=O)CC[C@]2(C)[C@H]2CC[C@@]3(C)[C@@H](CC[C@@]34CCC(=O)O4)[C@H]12`, the figures for the AC50 in assay [2], in assay [3] and in assay [6] were 17.8 µM (active), 17.1 µM (active) and 8.6 µM (active), respectively. For the compound `CC(C)(C)[C@@H](O)[C@@H](Cc1ccc(Cl)cc1)n1cncn1`, the outcome in assay [1] was inactive. As to `CN(C)C(=O)Nc1ccc(Cl)c(Cl)c1`, in the assay with NCBI gene 24521, the compound was classed as inactive. For the compound `C=CCOC(Cn1ccnc1)c1ccc(Cl)cc1Cl` (stereo not drawn), in assay [2], the compound was classed as inactive. Also, the AC50 was 9.36 µM (active) in assay [4] and 4.57 µM (active) in [6].

Regarding `N#CSCSc1nc2ccccc2s1`, the AC50 in [7] is 2.34 µM (active). Turning to `O=C(c1ccc(O)cc1O)c1ccc(O)cc1O`, the outcome in assay [3] and in assay [5] was inactive. On to `S=C(S)NCCNC(=S)S.[Mn+2].[S-]C([S-])=NCCN=C([S-])[S-].[Zn+2]`, for which the result in assay [2], in [1], in [7] and in assay [8] was inactive. Also, the AC50 is 1.49 µM (active) in assay [1] and 4.81 µM (active) in [8]. Turning to `OB(O)O`, in [6], the call was inactive.

As to `COC(=O)c1ccccc1C(=O)O`, the AC50 in the assay with NCBI gene 24521 is 25 µM (active). As to `CCCCCOC(=O)COc1cc(N2C(=O)C3=C(CCCC3)C2=O)c(F)cc1Cl`, the outcome in assay [8] was inactive. For the compound `CCOC(=O)c1ccc(O)cc1`, the result in assay [2] was inactive.

As for `Oc1ccc(C(c2ccc(O)cc2)C(Cl)(Cl)Cl)cc1`, in assay [5], the AC50 is 6.47 µM (active). For the same compound, the result in assay [9] and in assay [8] was inactive. As for `CCOC(=O)C(C)Oc1ccc(Oc2nc3ccc(Cl)cc3o2)cc1` (stereo not drawn), the result in [5] was inactive. As to `C[C@]12C[C@H](O)[C@H]3[C@@H](CCC4=CC(=O)CC[C@@]43C)[C@@H]1CC[C@@H]2C(=O)CO`, in [3], the compound was called inactive. `S=C([S-])NCCNC(=S)[S-].[Mn+2]`: the compound was called inactive in assay [8]. In the case of `N[C@@H](Cc1cc(I)c(Oc2ccc(O)c(I)c2)c(I)c1)C(=O)O`, the call in assay [3] was inactive.

Turning to `CCOC(=O)NCCOc1ccc(Oc2ccccc2)cc1`, the compound was called inactive in [6]. For `CSC(=O)c1cccc2nnsc12`, the outcome in assay [2] was inactive.
